# The supplement of paper PMC8728848
# This excerpt belongs to a sample that is enriched for the strongest signals.
# B1: F17fG (Escherichia coli), Q9RH91 (protein)
# chain: MTNFYKVFLAVFILVCCNISHAAVSFIGSTENDVGPSQGSYSSTHAMDNLPFVYNTGHNIGYQNANVWRISGGFCVGLDGKVDLPVVGSLDGQSIYGLTEEVGLLIWMGDTNYSRGTAMSGNSWENVFSGWCVGNYVSTQGLSVHVRPVILKRNSSAQYSVQKTSIGSIRMRPYNGSSAGSVQTTVNFSLNPFTLNDTVTSCRLLTPSAVNVSLAAISAGQLPSSGDEVVAGTTSLKLQCDAGVTVWATLTDATTPSNRSDILTLTGASTATGVGLRIYKNTDSTPLKFGPDSPVKGNENQWQLSTGTETSPSVRLYVKYVNTGEGINPGTVNGISTFTFSYQ
# B2: PEB3 (Campylobacter jejuni), Q0PBL7 (protein)
# chain: MKKIITLFGACALAFSMANADVNLYGPGGPHTALKDIANKYSEKTGVKVNVNFGPQATWFEKAKKDADILFGASDQSALAIASDFGKDFNVSKIKPLYFREAIILTQKGNPLKIKGLKDLANKKVRIVVPEGAGKSNTSGTGVWEDMIGRTQDIKTIQNFRNNIVAFVPNSGSARKLFAQDQADAWITWIDWSKSNPDIGTAVAIEKDLVVYRTFNVIAKEGASKETQDFIAYLSSKEAKEIFKKYGWRE
# B3: RS-IIL (Ralstonia solanacearum) (protein)
# chain: AQQGVFTLPANTSFGVTAFANAANTQTIQVLVDNVVKATFTGSGTSDKLLGSQVLNSGSGAIKIQVSVNGKPSDLVSNQTILANKLNFAMVGSEDGTDNDYNDGIAVLNWPLG
# Assays:
# Assay in all cases: glycan array binding signal (z-score within array); higher = stronger binding
# Conditions in all cases: glycan notation: IUPAC condensed, linker removed
# [1] = target: Fuc(a1-2)Gal(b1-3)GalNAc(b1-4)[Neu5Ac(a2-3)]Gal(b1-4)Glc
# How it was run: (§1)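 Glycan array data were curated from 3228 arrays in the Consortium for Functional Glycomics database and kept only where the protein sequence was available. Glycan names were converted to IUPAC-condensed notation, and columns mapping to the same glycan were averaged. The binding signal is a within-array Z-score, averaged across arrays of the same protein sequence at different concentrations or buffers and across linkers. Negative Z-scores can be read as non-binding.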
# Fuc(a1-2)Gal(b1-4)GlcNAc = target: Fuc(a1-2)Gal(b1-4)GlcNAc
# How it was run: as §1
# [2] = target: Fuc(a1-2)[Gal(a1-4)]Gal(b1-4)GlcNAc
# How it was run: as §1
# [3] = target: Fuc(a1-3)[Gal(b1-4)]GlcNAc(b1-4)Gal(b1-4)[Fuc(a1-3)]GlcNAc
# How it was run: as §1
# [4] = target: Fuc(a1-3)[Gal3S(b1-4)]GlcNAc
# How it was run: as §1
# Fuc(a1-4)GlcNAc = target: Fuc(a1-4)GlcNAc
# How it was run: as §1
# [5] = target: Gal(b1-3)GlcNAc(b1-3)Gal(b1-4)GlcNAc
# How it was run: as §1
# [6] = target: Gal3S(b1-3)[Fuc(a1-4)]GlcNAc
# How it was run: as §1
# Gal3S6S(b1-4)GlcNAc = target: Gal3S6S(b1-4)GlcNAc
# How it was run: as §1
# Gal4S6S(b1-4)GlcNAc = target: Gal4S6S(b1-4)GlcNAc
# How it was run: as §1
# [7] = target: GlcNAc(a1-3)Gal(b1-4)GlcNAc
# How it was run: as §1
# [8] = target: GlcNAc(a1-6)Gal(b1-4)GlcNAc
# How it was run: as §1
# GlcNAc(b1-3)Gal = target: GlcNAc(b1-3)Gal
# How it was run: as §1
# [9] = target: GlcNAc(b1-3)Gal(b1-3)GalNAc
# How it was run: as §1
# GlcNAc(b1-3)Gal(b1-4)Glc = target: GlcNAc(b1-3)Gal(b1-4)Glc
# How it was run: as §1
# [10] = target: GlcNAc(b1-3)[GlcNAc(b1-6)]Gal(b1-4)GlcNAc
# How it was run: as §1
# [11] = target: GlcNAc(b1-3)[GlcNAc(b1-6)]GlcNAc(b1-4)GlcNAc
# How it was run: as §1
# [12] = target: Man(a1-2)Man(a1-3)[Man(a1-6)]Man(a1-6)[Man(a1-2)Man(a1-3)]Man(b1-4)GlcNAc(b1-4)GlcNAc
# How it was run: as §1
# [13] = target: Neu5Ac(a2-3)Gal(b1-4)[Fuc(a1-3)]GlcNAc(b1-3)Gal(b1-4)GlcNAc
# How it was run: as §1
# [14] = target: Neu5Gc(a2-3)Gal(b1-3)[Fuc(a1-4)]GlcNAc
# How it was run: as §1
# [15] = target: Neu5Gc(a2-3)Gal(b1-4)GlcNAc
# How it was run: as §1
# [16] = target: Neu5Ac(a2-6)GlcNAc(b1-4)GlcNAc
# How it was run: as §1
# [17] = target: Neu5Ac(a2-8)Neu5Ac(a2-8)Neu5Ac(a2-8)Neu5Ac(a2-3)[GalNAc(b1-4)]Gal(b1-4)Glc
# How it was run: as §1
# [18] = target: Fuc(a1-2)[GalNAc(a1-3)]Gal(b1-4)[Fuc(a1-3)]GlcNAc
# How it was run: as §1
# [19] = target: Gal(b1-4)GlcNAc(b1-3)[Gal(b1-4)GlcNAc(b1-6)]GalNAc
# How it was run: as §1
# Gal3S6S(b1-4)GlcNAc6S = target: Gal3S6S(b1-4)GlcNAc6S
# How it was run: as §1
# Glc(a1-4)Glc = target: Glc(a1-4)Glc
# How it was run: as §1
# [20] = target: GlcNAc(b1-4)Gal(b1-4)GlcNAc
# How it was run: as §1
# [21] = target: Man(a1-2)Man(a1-2)Man(a1-3)Man
# How it was run: as §1
# [22] = target: Man(a1-2)Man(a1-2)Man(a1-6)[Man(a1-3)]Man
# How it was run: as §1
# [23] = target: Man(a1-3)[Man(a1-6)]Man(b1-4)GlcNAc(b1-4)GlcNAc
# How it was run: as §1
# Neu5Ac(a2-8)Neu5Ac = target: Neu5Ac(a2-8)Neu5Ac
# How it was run: as §1
binder,measurement,setting,value
B1,glycan array binding signal (z-score),[1],-0.197
same,glycan array binding signal (z-score),Fuc(a1-2)Gal(b1-4)GlcNAc,-0.322
same,glycan array binding signal (z-score),[2],-0.127
same,glycan array binding signal (z-score),[3],-0.238
same,glycan array binding signal (z-score),[4],-0.234
same,glycan array binding signal (z-score),Fuc(a1-4)GlcNAc,-0.38
same,glycan array binding signal (z-score),[5],-0.3
same,glycan array binding signal (z-score),[6],-0.253
same,glycan array binding signal (z-score),Gal3S6S(b1-4)GlcNAc,0.156
same,glycan array binding signal (z-score),Gal4S6S(b1-4)GlcNAc,0.026
same,glycan array binding signal (z-score),[7],-0.323
same,glycan array binding signal (z-score),[8],-0.364
same,glycan array binding signal (z-score),GlcNAc(b1-3)Gal,5.09
same,glycan array binding signal (z-score),[9],5.89
same,glycan array binding signal (z-score),GlcNAc(b1-3)Gal(b1-4)Glc,4.83
same,glycan array binding signal (z-score),[10],6.97
same,glycan array binding signal (z-score),[11],0.169
same,glycan array binding signal (z-score),[12],-0.263
same,glycan array binding signal (z-score),[13],-0.23
same,glycan array binding signal (z-score),[14],-0.305
same,glycan array binding signal (z-score),[15],-0.278
B2,glycan array binding signal (z-score),[16],-0.895
same,glycan array binding signal (z-score),[17],-0.3
same,glycan array binding signal (z-score),[15],-0.701
B3,glycan array binding signal (z-score),[1],0.021
same,glycan array binding signal (z-score),[18],0.302
same,glycan array binding signal (z-score),[5],-0.381
same,glycan array binding signal (z-score),[19],-0.389
same,glycan array binding signal (z-score),Gal3S6S(b1-4)GlcNAc6S,-0.385
same,glycan array binding signal (z-score),Glc(a1-4)Glc,-0.266
same,glycan array binding signal (z-score),[20],-0.389
same,glycan array binding signal (z-score),[21],4.58
same,glycan array binding signal (z-score),[22],5.58
same,glycan array binding signal (z-score),[12],4.71
same,glycan array binding signal (z-score),[23],4.76
same,glycan array binding signal (z-score),[13],-0.268
same,glycan array binding signal (z-score),Neu5Ac(a2-8)Neu5Ac,-0.388
